In PubChem BioAssay (NCI):
Where “and” joins values, the source holds several entries; their conditions need not be identical. Equal entries are not always repeated. The panel holds about 79,000 compounds, 15% with a hit somewhere; the sample as a whole holds those more often. Cut-off read from the data, not from the text of the source: active = growth inhibition above about 70%; inactive = the rest.

Assays:
[1] = NCI Yeast Anticancer Drug Screen. Data for the rad50 strain (AID 155);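 note: 0% = growth of vehicle-only cultures of the same strain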; details: S. cerevisiae rad50 strain growth inhibition, active compounds read high; at 50.0 µM unless noted
How it was run: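 Compounds were tested on a yeast strain with an engineered DNA damage repair alteration; the reported value is growth inhibition normalised to vehicle treatment.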

[2] = NCI Yeast Anticancer Drug Screen. Data for the mec2-1 strain (AID 157); details: S. cerevisiae mec2-1 strain, active compounds read high; at 50.0 µM unless noted
How it was run: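 Growth inhibition is read against vehicle-treated controls after compound exposure of the mec2-1 yeast strain, which is defective in DNA damage repair or cell cycle control.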

[3] = NCI Yeast Anticancer Drug Screen. Data for the sgs1 mgt1 strain (AID 161);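 note: 0% = growth of cultures given vehicle only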; details: S. cerevisiae sgs1 mgt1 strain, active compounds read high; at 50.0 µM unless noted
How it was run: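 Compounds are added to genetically altered yeast, and growth is compared with cultures given vehicle alone to give percent inhibition.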

[4] = NCI Yeast Anticancer Drug Screen. Data for the cln2 rad14 strain (AID 165);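 note: 0% = growth equal to vehicle treated cultures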; details: S. cerevisiae cln2 rad14 strain, active compounds read high; at 50.0 µM unless noted
How it was run: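 Growth inhibition, relative to vehicle-treated controls, is the read-out. The test organism is a yeast strain with defined genetic alterations, cln2 rad14.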

[5] = NCI Yeast Anticancer Drug Screen. Data for the bub3 strain (AID 167); details: S. cerevisiae bub3 mutant strain, active compounds read high; at 50.0 µM unless noted
How it was run: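 Growth of a checkpoint-deficient yeast mutant is measured after compound exposure. Values represent inhibition relative to vehicle.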

[6] = NCI Yeast Anticancer Drug Screen. Data for the mlh1 rad18 strain (AID 175); details: S. cerevisiae mlh1 rad18 strain growth inhibition, active compounds read high; at 50.0 µM unless noted
How it was run: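 Cells of a genetically altered yeast strain, deficient in DNA damage repair, were treated with compound. Their growth was then compared with that of vehicle-treated cultures to give inhibition.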

Measured: growth inhibition

S=C(Nc1ccc2c(c1)oc1ccccc12)c1cccs1
inactive: [1] 35.1% | [2] 16.6% | [3] -36.2% | [4] -7.25% | [5] -9.6% | [6] -4.6%

COC(=O)C(Br)C(CCCN1C(=O)c2ccccc2C1=O)OC (configuration not stated)
inactive: [1] 27.5% | [2] 7.55% | [3] 45.9% | [4] 8.5% | [5] 39.9% | [6] 19.1%

COc1cc(C2c3cc4c(c(OC5OC(CO)C(O)C5O)c3CC3COC(=O)C32)OCO4)cc(OC)c1OC (configuration not stated)
inactive: [1] 34.4% | [2] 6.65% | [3] 17.9% | [4] 19.9% | [5] -0.95% | [6] 5.7%

CCOC(C)=Nc1cc(OC)cc2c1NC(=O)CCS2
inactive: [1] -28.9% | [2] -20.1% | [3] -36.6% | [4] -50% | [5] 5.6% | [6] -40.2%

COc1ccc(/C(C)=N/NC(=O)c2ccncc2)cc1OC
inactive: [1] -9.6% | [2] -9.9% | [3] -18.6% | [4] -12.7% | [5] -40% | [6] -4.2%

CC(=O)OC(CCC1CO1)OC(C)=O (configuration not stated)
inactive: [1] 0.65% | [2] 11.6% | [3] -0.2% | [4] -7.65% | [5] 15.2% | [6] -0.1%

COc1ccc(C2NC3=C(CCCC3)N2)cc1
inactive: [1] 26.4% | [2] 4.45% | [3] -13.9% | [4] 8.3% | [5] -3.9% | [6] 32.9%

CC1(C)OC2COC(OCc3ccccc3)C(OCc3ccccc3)C2O1 (configuration not stated)
inactive: [1] 17.4% | [2] 8.1% | [3] 26.8% | [4] 7.35% | [5] -8.7% | [6] 19%

CC1CCCCN1Cc1ccccc1COC(=O)c1ccc([N+](=O)[O-])cc1Cl (configuration not stated)
inactive: [1] 41.1% | [2] 30.4% | [3] 49.9% | [4] 8.85% | [5] 21.4% | [6] -3.6%

CNC(=O)N(C)Cc1ccccc1
inactive: [1] 12.7% | [2] -12.8% | [3] 2.75% | [4] -98.7% | [5] -13.6% | [6] -11.2%

C=CCC1(CN(C)C)CC/C(=C\c2ccc(Cl)cc2)C1=O (configuration not stated)
inactive: [1] 55.2% | [2] 23.6% | [3] 59.8% | [4] 42.2% | [5] 16.3% | [6] 52.5%

CCNc1cccc(C)c1
inactive: [1] 28.9% | [2] -10.7% | [3] -16.2% | [4] -33.8% | [5] 12.8% | [6] 23.1%

Cc1cc2cc3c(=O)[nH]c(=O)[nH]c3nc2cc1C
inactive: [1] -11.7% | [2] 1.65% | [3] -19% | [4] -8.6% | [5] -27.2% | [6] -0.05%

C=CCOC(=O)c1ccc(C(C)C)cc1
inactive: [1] 25.1% | [2] 12% | [3] 9.5% | [4] 7.6% | [5] 8% | [6] 35.6%

CC(C)(C)OC(=O)C(=[N+]=[N-])C(=O)OC(C)(C)C
inactive: [1] 8.75% | [2] 1.5% | [3] 2.3% | [4] -28.5% | [5] -7.15% | [6] 17.7%

CCN(CC)C(=O)c1c(Cl)cc(N(CC)CC)oc1=O
inactive: [1] -21.7% | [2] -11.8% | [3] -42% | [4] -23.5% | [5] -41.1% | [6] -54.5%

COC(=O)C(Cc1ccccc1)N=Cc1c(O)c(O)c(C(C)C)c2cc(C)c(-c3c(C)cc4c(C(C)C)c(O)c(O)c(C=NC(Cc5ccccc5)C(=O)OC)c4c3O)c(O)c12 (configuration not stated)
inactive: [1] 19.7% | [2] 9.7% | [3] 11.7% | [4] 17.1% | [5] 16.1% | [6] 4.75%

CC(=O)OC1C(Br)CCCC1Br (configuration not stated)
inactive: [1] -26% | [2] 4.25% | [3] 1.75% | [4] 1.9% | [5] 0.45% | [6] 15.8%

O=C1N=C2Sc3ccc4ccccc4c3N2C1=O
inactive: [1] 21.2% | [2] 2.55% | [3] 24.1% | [4] 20.4% | [5] 5.5% | [6] 11.2%

O=C(CSc1n[nH]c(=S)c2nc[nH]c12)c1ccc(Br)cc1
inactive: [1] 11.7% | [2] -0.2% | [3] 21.6% | [4] 33.1% | [5] -0.4% | [6] -8.65%

O=C(c1ccccc1)C1CC1C(=O)c1ccccc1 (configuration not stated)
inactive: [1] -3.55% | [2] -11.8% | [3] -6.1% | [4] -61.5% | [5] 38.3% | [6] -3.45%

C=CCC(Cc1ccccc1)C(N)=O (configuration not stated)
inactive: [1] -21.1% | [2] -51.7% | [3] -14.5% | [4] 10.6% | [5] -22.2% | [6] 14.4%

CCCCCCCCOC(=O)NC1c2ccccc2Oc2c(C)cccc21 (configuration not stated)
inactive: [1] 1.7% | [2] 5.9% | [3] 9.45% | [4] -30.1% | [5] -3.05% | [6] 12.9%

O=C(CO)C(O)C(O)C(O)C(O)CO (configuration not stated)
inactive: [1] 19.2% and -6.1% | [2] 4.7% and 1.6% | [3] 20.3% and 3.4% | [4] -1.1% and -1.05% | [5] 32.5% and -3.2% | [6] 20.9% and 5.8%

CC(=O)N(C)c1ccccc1
inactive: [1] -19.2% | [2] -20.9% | [3] -16.4% | [4] -40.5% | [5] -8.45% | [6] -7.55%

O=[N+]([O-])C(C(Cl)=C(Cl)Cl)=C(N1CCOCC1)N1CCOCC1
inactive: [1] -25.2% | [2] -21.1% | [3] -19.1% | [4] -9.6% | [5] 5.1% | [6] 1.85%

Cn1cnc([N+](=O)[O-])c1Sc1ncn[nH]1
inactive: [1] -3.45% and 6% | [2] 3.3% and -1.85% | [3] 8.45% and 2.6% | [4] 0.35% and 24.6% | [5] 4% and 21.8% | [6] -54.3% and 0.9%

CCOC(=O)C12CCCC1(O)N(NC(=O)OC)C(C)=C2C(=O)OC (configuration not stated)
inactive: [1] -6.6% | [2] -7.65% | [3] 2.05% | [4] -63.4% | [6] -6.5%

C/C(=C\c1ccccc1)c1ccccn1
inactive: [1] -2.25% and -1.9% | [2] -4.6% and -17.4% | [3] -6.25% and 10.8% | [4] -68.8% and -22.6% | [6] -7.4% and 8.3%

CS(=O)(=O)c1ccc(/C(=N/N)c2ccccc2)cc1
inactive: [1] 1.65% | [2] 9.65% | [3] 9.2% | [4] 28.2% | [5] 13.5% | [6] 17.4%

CCOC(=O)Cc1nc2ccccc2[nH]1
inactive: [1] 4.4% | [2] -7.85% | [3] -13.2% | [4] -103% | [5] -12.2% | [6] -3.2%

CC(C)C(=O)/C=C/c1ccc(Cl)cc1
inactive: [1] 0.95% and -1.3% | [2] -18.9% and -16.6% | [3] -16.1% and -10.2% | [4] -66.7% and -44.9% | [6] -16.9% and -8.65%

CCOC(OCC)C1(C)CC=CCC1 (configuration not stated)
inactive: [1] 20.4% | [2] 11.3% | [3] 5.05% | [4] -3.4% | [5] 3.15% | [6] 6.4%

C=C(C)C1CC[C@@](C)(O)[C@H](C#N)C1 (some centres not stated)
inactive: [1] 6.15% | [2] -15.7% | [3] -22.8% | [4] -12.2% | [6] -44%

O=C(c1ccc(Cl)cc1)N1CCC(CCCc2ccccc2)CC1
inactive: [1] -2.2% | [2] 3.45% | [3] -4.3% | [4] 5.05% | [5] 12.8% | [6] -3.2%

Oc1ccccc1C1CCCC1
inactive: [1] 5.55% | [2] -10% | [3] -4.75% | [4] 3.7% | [6] -2.45%

CCCCCN1C(=O)c2ccccc2C1=O
inactive: [1] 23.1% | [2] 10.5% | [3] 6.4% | [4] 5.15% | [5] 6.3% | [6] -0.55%

O=C1CC(c2ccccc2)N1c1ccccc1 (configuration not stated)
inactive: [1] -17.9% | [2] -34% | [3] -11.3% | [4] -20.6% | [6] -22.8%

CCSC1C(O)C(CO)OC1n1cnc2c(=S)nc[nH]c21 (configuration not stated)
inactive: [1] -3.65% | [2] -28.7% | [3] -2% | [4] 2.6% | [6] 0.2%

N#CC1C(=O)C(=O)N(c2ccccc2)C1=O (configuration not stated)
inactive: [1] -6.1% | [2] -6.85% | [3] -24.7% | [4] 3.15% | [6] -6.25%
